Compounds with a hit are over-represented: about 9.2% of the library has one in this group of screens.
FLuc modulator = counter-screen for miR-21 project: firefly luciferase inhibitors or activators | Potency, µM (highest dose often 57.5 µM), for inactives: top-dose activity change, negative = inhibition, usual class: inhibitors | 360,000 tested, 6.9% active | AID 588342 | purified FLuc, Km substrates, luminescence inhibition;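 note: plate controls were vehicle for no effect and reference inhibitor for full effect; nearly all actives have a fitted effect of over 55% in size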
Target sequence (P08659 whole entry, looked up): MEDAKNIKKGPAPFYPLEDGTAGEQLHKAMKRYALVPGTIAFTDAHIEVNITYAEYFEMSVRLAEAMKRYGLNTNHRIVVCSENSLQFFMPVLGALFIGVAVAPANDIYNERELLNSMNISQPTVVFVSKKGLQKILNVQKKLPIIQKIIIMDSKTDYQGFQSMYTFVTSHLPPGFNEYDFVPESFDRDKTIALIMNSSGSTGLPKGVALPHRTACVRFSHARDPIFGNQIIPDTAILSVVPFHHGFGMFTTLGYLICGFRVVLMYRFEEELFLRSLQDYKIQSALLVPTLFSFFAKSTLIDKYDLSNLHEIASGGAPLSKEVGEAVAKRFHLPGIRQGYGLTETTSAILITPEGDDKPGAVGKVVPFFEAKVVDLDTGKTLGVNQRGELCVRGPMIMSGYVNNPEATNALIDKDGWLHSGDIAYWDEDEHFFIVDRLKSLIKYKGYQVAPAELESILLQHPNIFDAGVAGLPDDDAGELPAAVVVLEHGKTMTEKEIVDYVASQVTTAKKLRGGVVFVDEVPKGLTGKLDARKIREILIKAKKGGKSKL
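Purified P. pyralis luciferase (10nM final) with 10uM D-luciferin and 10uM ATP (Km levels) in 50mM Tris acetate pH 7.5, 10mM Mg acetate, 0.01% Tween-20, 0.05% BSA; qHTS 6-point titration, ~60 µM downward; luminescence read.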
SMN2 splice up = increases expression of the SMN2 splice variant. 210,000 tested, 2.8% active. AID 1458. Potency, µM (top dose mostly 46.1 µM), inactives show at the top dose activity change, positive = activation, most hits filed as activators. HEK293 SMN2-luciferase splicing reporter, luminescence, 30-36 h; note: % of control where 0% means no effect; nearly all actives have a fitted effect of over 55% in size
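HEK293 cells carry an SMN2 […]–luciferase reporter in which exon 7 inclusion puts luciferase in frame. Cells were plated 10-12 h before compound addition, then incubated 30-36 h at 37C. ONE-Glo luminescence was read; sodium butyrate at 4.5 mM final served as control.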
Rab9 prom act = activates the Rab9 promoter; Huh7 Rab9 promoter-luciferase reporter, luminescence, 24 h; Potency, µM (top dose mostly 9.22 µM), inactives show at the highest dose activation, negative = inhibition, usual class: activators; 320,000 tested, 2.8% active; note: % of control where 0% means no effect; nearly all actives have a fitted effect of over 60% in size
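Quantitative HTS format; Huh7 Rab9-luciferase reporter cells (1500/well) receive compound 2 h post-plating, incubate 24 h at 37 °C, then get luciferase reagent for 10 min before luminescence reading.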
ELG1 genotox = induces genotoxicity in HEK293T cells with luciferase-tagged ELG1 | HEK293T ELG1-luciferase reporter, luminescence, 16 h | 330,000 tested, 1.3% active | Potency, µM (top dose mostly 46 µM), for inactives: at the highest dose activity change, positive = activation, most hits filed as activators; note: % of control where 0% means no effect; nearly all actives have a fitted effect of over 60% in size
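Luminescence read-out: rising ELG1-luciferase signal, reflecting elevated ELG1 protein under genetic stress, flags genotoxic compounds. Cells were treated for 16 hr at 37 °C before ONE-Glo detection.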
ELG1 repair inh = blocks ELG1-dependent DNA repair in HEK293T cells. HEK293T ELG1-luciferase reporter, luminescence, 16 h; DNA damage induced by 5-fluorouridine. AID 504467. Potency, µM (highest dose often 46.1 µM), without a hit: top-dose activity change, negative = inhibition, actives largely listed as inhibitors. 330,000 tested, 2.3% active; note: % is set by controls: 0 for no effect and ±100 for the full control effect; nearly all actives have a fitted effect of over 55% in size
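Step one: seed 2,000 cells per well. Step two: pin-transfer compound or DMSO alongside 5-fluorouridine. Step three: incubate 16 hr, 37 °C, 5% CO2. Step four: add ONE-Glo, wait 30 min, read luminescence.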
NPC1 promoter act = NPC1 promoter activation. AID 485313. 320,000 tested, 2.4% active. Potency, µM (doses to about 9.22 µM), without a hit: at the top dose activation, hits mostly activators. Huh7 NPC1 promoter luciferase reporter, 24 h; note: % of control where 0% means no effect; nearly all actives have a fitted effect of over 60% in size
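Compounds in DMSO were transferred onto Huh7 NPC1-luciferase reporter cells pre-incubated 2 h; after 24 h at 37 °C, Amplite reagent was dispensed and luminescence recorded 10 min later.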
* marks the source's active call; other numbers are inactive results; ? = inconclusive; / = not tested or not shown. Calls come from the whole dose curve; as a rule, active = well fitted curve in the direction sought with a large enough effect; inconclusive = small, poorly fitted or top-dose-only effect, or another doubt; inactive = no such curve, though single readings can be large; an effect the other way counts as inactive or inconclusive. Potency is the fitted concentration of half-maximal effect.

SMILES | FLuc modulator | SMN2 splice up | Rab9 prom act | ELG1 genotox | ELG1 repair inh | NPC1 promoter act
N#Cc1c(C#N)c(-c2ccccc2)n(-c2ccc(C(=O)O)cc2)c1N | 0.9% | -13.1% | 2.4% | -0.4% | 2.2% | 0.2%
CN(C)c1nc(Nc2ccccc2)nc(N(C)C)n1 | -11.9% | -11.3% | 8.5% | -5.6% | ? | 3.8%
COc1cc(/C=N/OCC(=O)Nc2cc(C)cc(C)c2)ccc1OCc1ccc(Cl)cc1 | 9.53µM* | 11.2µM* | 3.16µM* | ? | ? | ?
COc1ccc(-c2cc(-c3ccccc3)nc(SCC(=O)Nc3nccs3)c2C#N)cc1 | 13.5µM* | / | -3.8% | -1.6% | ? | -1.0%
COc1cc(C(C)=O)ccc1OCC(O)Cn1nc(C)c(C(C)=O)c1C (stereo not given) | -4.8% | / | -1.6% | 0.2% | 0.0% | 1.4%
COc1ccc(Br)cc1CNC(=O)c1ccc(-n2c(C)cc3c2CCC(C)C3)cc1 (stereo not given) | 6.0% | / | / | / | / | /
COc1ccc(CCC(=O)OCc2csc(CC(=O)Nc3ccc(C)cc3)n2)cc1OC | / | / | / | 2.6% | 0.0% | /
Cc1cccc(Nc2nc(-c3sc(C)nc3C)cs2)c1 | 19µM* | / | ? | ? | ? | ?
COc1ccc(NC(=O)COC(=O)c2cccc(S(=O)(=O)N(C)C)c2)cc1 | -0.9% | -8.4% | -3.0% | 0.7% | 0.3% | 0.9%
O=C(/C=C/c1ccccc1Cl)Nc1cccc(O)c1 | 1.07µM* | ? | ? | ? | ? | ?
Nc1nc(Nc2ccccc2)nc2ccccc12 | 1.35µM* | 14.1µM* | 0.631µM* | ? | ? | 0.562µM*
O=C(NCCCl)c1ccc(OCc2ccccc2)cc1Cl | ? | 12.6µM* | 1.58µM* | 11.6% | ? | ?
CC1(C)CC(=O)c2cc(-c3nc(-c4ccc(F)cc4)cs3)c(=O)[nH]c2C1 | 2.0% | -0.3% | / | / | / | /
COc1ccc(C(CNC(=O)C2CC(=O)N(Cc3ccccc3)C2)N2CCOCC2)cc1 (stereo not given) | 3.3% | / | 2.7% | -0.5% | 14.7% | -7.4%
Cc1nn(C)c(N)c1-c1ccccc1 | 1.5% | -9.8% | 3.0% | 7.7% | 5.9% | -7.5%
CC(C)CC(=O)Nc1ccc(C(=O)Nc2cccc(O)c2)cc1 | 16.9µM* | / | ? | ? | ? | 29.8%
O=C(CSc1nnc(-c2ccccc2O)o1)N1CCOCC1 | ? | / | 3.16µM* | ? | ? | ?
COc1ccc(OCC(=O)Nc2nc(-c3ccc(Br)cc3)ns2)cc1 | 10.7µM* | / | / | / | / | /
CC(=O)Nc1ccc(NC(=O)c2ccc(C)c(S(=O)(=O)Nc3cccc(C)c3)c2)cc1 | -14.7% | / | -5.8% | -10.0% | 20.6µM* | -9.8%
Cn1cc(SCC(=O)N2CCOCC2)c2ccccc21 | -5.5% | 22.3% | 18.2% | ? | ? | 15.9%
O=C(CCN1CCOCC1)c1ccc2c(c1)OCCO2 | -3.7% | 25.1% | 5.2% | 5.0% | 0.8% | 0.8%
COc1ccc(/C=C/C(=O)c2ccc(O)cc2O)cc1OC | / | -88.6% | / | / | / | /
CCOC(=O)c1cc(C(=O)NC(C)c2ccccc2)c(C)[nH]c1=O (stereo not given) | -3.7% | / | -0.3% | -3.2% | -17.8% | -0.8%
O=C(O)CSCC(=O)Nc1ccc(C2CCCCC2)cc1 | 12µM* | -24.6% | / | / | / | /
COc1ccccc1CNC(=O)CCn1c(=O)c2ccccc2n(CC(=O)Nc2ccc(C)cc2Cl)c1=O | 0.9% | 16.5% | / | / | / | /
COc1ccc(-c2cc(=O)c3ccccc3o2)cc1 | 6.01µM* | 10µM* | 2µM* | 20.6µM* | ? | 2.51µM*
CCCn1c(C)nc2c(NC3CCCCC3)nc(C)nc21 | / | -37.6% | / | / | / | /
CC(O)[C@@H](O)[C@H]1CNc2nc(N)[nH]c(=O)c2N1 (stereo not given in full) | / | -9.9% | / | / | / | /
